Only some compounds are listed: those with a hit (about 9.4% of all), similar ones and a draw of the others.
SARS PLP yeast: blocks SARS-CoV papain-like protease in a yeast assay; S. cerevisiae expressing SARS-CoV PLpro, growth rescue; Potency, µM (top dose mostly 32.9 µM), for inactives: top-dose activity, positive = growth rescue, hits mostly activators; 0.19% of 330,000 active; AID 485353; calls by dose curve; note: 0% is about no effect; nearly all actives have a fitted effect of over 55% in size
Pf growth 48h: P. falciparum growth inhibition at 48 hours (one generation); P. falciparum luciferase growth in erythrocytes, 48 h; Potency, µM (highest dose often 28.7 µM), inactives show at the highest dose activity change, negative = inhibition, hits mostly inhibitors; 5.9% of 310,000 active; note: % is set by controls: 0 for no effect and ±100 for the full control effect
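Read-out is firefly luciferase luminescence from an integrated reporter in P. falciparum, so falling signal marks reduced parasite growth. Infected erythrocytes were at 2% hematocrit and 0.1% parasitemia (final) in Albumax-supplemented RPMI 1640.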
AMA1 RON2 block: AMA1-RON2 (P. falciparum) interaction inhibition | AlphaScreen AMA1-biotinylated RON2 peptide binding | Potency, µM (series often up to 58.2 µM), for the others: at the top dose activity change, negative = inhibition, hits mostly inhibitors | 0.2% of 360,000 active | AID 720542;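 note: 0% = vehicle wells and -100% = peptide control; nearly all actives have a fitted effect of over 45% in size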
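AMA1 (3D7) with his tag at 25 nM final met compounds first, then biotinylated RON2 peptide at 25 nM; detection used donor plus acceptor beads, 10 µg/mL apiece, read by AlphaScreen after 30 min at room temperature.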
Pf growth 96h: P. falciparum growth inhibition at 96 hour, primary screen for plastid delayed-death inhibitors. 6.9% of 320,000 active. AID 504834. P. falciparum luciferase reporter growth, 96 h. Potency, µM (series often up to 28.7 µM), inactives show at the highest dose activity change, negative = inhibition, most hits filed as inhibitors; note: % is set by controls: 0 for no effect and ±100 for the full control effect
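Parasite growth measured via integrated firefly luciferase reporter in P. falciparum. Infected erythrocytes at 2% hematocrit, 0.05% parasitemia final were treated 96 hours at 37 C under 5% CO2, and luminescence was read.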
Active calls of the source: *; ? = inconclusive; / = not tested or not shown. Unless noted, calls come from the whole dose curve; as a rule, active = well fitted curve in the direction sought with a large enough effect; inconclusive = small, poorly fitted or top-dose-only effect, or another doubt; inactive = no such curve, though single readings can be large; an effect the other way counts as inactive or inconclusive. Potency is the fitted concentration of half-maximal effect.

SMILES	SARS PLP yeast	Pf growth 48h	AMA1 RON2 block	Pf growth 96h
COc1ccc(OC)c(/C=C2\S/C(=N/NC(=O)c3ccc4ccccc4c3)NC2=O)c1	?	7%	95%	6.6µM*
COCC(=O)N1CCC(Oc2ccc(C(=O)N3C[C@@H](C)O[C@@H](C)C3)cc2)CC1	-6%	-3%	7%	?
Cc1ccc(OCC(=O)NNc2c3ccccc3nc3ccccc23)cc1	-23%	9.3µM*	-24%	?
CCCC(=O)N(Cc1cc2ccccc2[nH]c1=O)c1ccccc1OC	5%	/	-11%	/
CCCOc1ccc(CSC2=NCCN2)cc1[N+](=O)[O-]	5%	15µM*	7%	?
O=C(Nc1nc(-c2cccs2)cs1)c1ccc(Cl)s1	-75%	20%	0%	?
CC(=O)N(CCC(Cc1ccccc1)c1ccco1)Cc1ccco1 (stereo not drawn)	3%	?	-3%	?
CCCCCCCNC(=O)C1(CC2CC(c3ccc(Cl)cc3)=NO2)CCNCC1 (stereo not drawn)	12%	-77%	-2%	6.6µM*
COc1cc(C2C(C#N)=C(N)Oc3n[nH]c(C)c32)ccc1OC(=O)c1ccccc1 (stereo not drawn)	1%	3%	5%	17µM*
CC(NC(=O)c1cc([N+](=O)[O-])cc([N+](=O)[O-])c1)c1ccc(-n2ccnc2)cc1 (stereo not drawn)	2%	1.5µM*	-2%	0.93µM*
Cc1cc(OC(=O)N2CCCCC2)cc(C)c1Cl	/	?	10%	0%
Cn1c(=O)oc2cc(S(=O)(=O)N3CCC(C(=O)NCc4cccs4)CC3)ccc21	-4%	/	13%	?
O=C(Nc1ccc(CN2CCOCC2)cc1)c1ccc(-c2ccc(Cl)cc2Cl)o1	-1%	2.1µM*	-26%	-4%
Cc1occc1C(=O)N/N=C/C(Br)=C\c1ccccc1	-6%	204%	2%	1.3µM*
CC(NC(=O)C1CCCN(C(=O)c2ccc(Cl)cc2)C1)c1cccc(C(F)(F)F)c1 (stereo not drawn)	3%	13µM*	0%	?
O=C(Nc1cccc(-n2cnnn2)c1)c1cccc(Cl)c1	-4%	-3%	5%	18%
O=C(CO/N=C/c1ccccc1)N1c2ccccc2Oc2ccccc21	2%	12µM*	0%	?
O=C(NCCCCc1ccccc1)C1CC(c2cccc(F)c2)=NO1 (stereo not drawn)	-6%	33%	-1%	76%
Cc1cccc(NC(=O)c2cc(-c3cc(Cl)ccc3O)n[nH]2)c1	-1%	2.6µM*	56%	2.3µM*
C=CCNC(=O)CSc1nnc(-c2cccc(S(=O)(=O)N3CCOCC3)c2)o1	/	/	11%	/
CC(C)N(Cc1c(O)ccc2c(=O)c(-c3ccc(Cl)cc3)coc12)C(C)C	-7%	0%	10%	-13%
Cc1cc(C)n(-c2nc3nonc3nc2-n2nc(C)cc2C)n1	8%	3%	3%	/
COc1ncnc2c1oc1nc(C)c3c(c12)CC(C)(C)OC3	0%	12%	0%	-5%
O=C(/C=C/c1ccccc1)OCCCN=C1NS(=O)(=O)c2ccccc21	1%	-4%	-10%	5.2µM*
CCOC(=O)c1c(NC(=O)c2c(-c3ccccc3)noc2C)sc(C)c1-c1ccccc1	6%	/	-9%	6.6µM*
SMILES	SARS PLP yeast	Pf growth 48h	AMA1 RON2 block	Pf growth 96h
CCn1c2ccccc2c2cc(N=C3SC(CC(=O)Nc4ccccc4OC)C(=O)N3C)ccc21 (stereo not drawn)	0%	?	15%	?
CNC(=S)NNC(=O)COc1cccc(C)c1C	10µM*	0%	116%	8.3µM*
COC(=O)C1Cc2c([nH]c3ccccc23)C(C(C)C)N1 (stereo not drawn)	-2%	-17%	15%	1.3µM*
CC(C)OP(C)(=O)CN1CCN(CP(C)(=O)OC(C)C)CC1 (stereo not drawn)	-3%	8%	4%	0.52µM*
O=S(=O)(/C(=C/c1ccc(C(F)(F)F)cc1)c1nc2ccccc2[nH]1)c1ccccc1	-27%	4.1µM*	-14%	1.7µM*
Cc1nn(Cc2ccccc2)c(Cl)c1/C=C/C(=O)OCC(=O)NC(C)C(C)C (stereo not drawn)	0%	-8%	1%	-18%
CCN1CCN(CCCNC(=O)CNC(=O)c2nn(-c3ccc(OC)cc3OC)c(=O)c3ccccc23)CC1	-2%	0%	-10%	?
Clc1cccc(C(c2ccc3nc[nH]c3c2)n2ccnc2)c1 (stereo not drawn)	/	13µM*	/	5.4µM*
Cc1cccc(OCC(=O)Nc2ccccc2N2CCCCC2)c1C	0%	12µM*	-16%	1.9µM*
COc1ccccc1NC(=O)c1cccc(S(=O)(=O)N2CCN(Cc3ccccc3)CC2)c1	1%	?	-6%	12µM*
Cc1cc(=O)oc(C)c1C(=O)NCC(C)C	-5%	14%	-3%	4%
CSc1nc(Oc2ccc(Cl)cc2)c2sccc2n1	3%	?	1%	9.3µM*
COCCN=c1scc(-c2cccs2)n1/N=C(\C)c1ccco1	-9%	13%	2%	?
O=C(NC(Cc1ccccc1)c1nc2ccccc2[nH]1)c1cccc([N+](=O)[O-])c1 (stereo not drawn)	-2%	?	-3%	12µM*
COc1cccc(NC(=O)CCS(=O)(=O)c2ccc3c(c2)oc(=O)n3C)c1	-6%	7%	-1%	?
COc1cc(/C=N/NC(=O)CNc2n[nH]c(=O)[nH]c2=O)ccc1OCc1ccccc1	0%	-6%	1%	18%
CC(C)C[C@H](NC(=O)N1CCCCCC1)C(=O)O	-1%	-3%	8%	26%
Cc1ccc(C)c(-c2csc(NC(=O)c3cnccn3)n2)c1	0%	?	46%	12µM*

Compound activity (PubChem)
